Rows were chosen to be rich in hits. Some 3.1% of all compounds tested hit in one or more screens of this group.
Nrf2 activator: Nrf2 pathway activation | Potency, µM (doses to about 46.1 µM), inactives show at the top dose activation, actives largely listed as activators | AREc32 ARE-luciferase reporter (MCF7-derived line), luminescence, 24 h | hit rate 0.31% among 410,000; further: potency means the concentration at half of the fitted maximal effect; % of control where 0% means no effect; nearly all actives have a fitted effect of over 65% in size
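Quantitative high-throughput format: AREc32 reporter cells, 1000 per well, received compound by pin transfer and were incubated 24 hr at 37 deg C, 5% CO2, before Steady-Glo luminescence detection.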
ELG1 repair inh: inhibitors of ELG1-dependent DNA repair in HEK293T cells; HEK293T ELG1-luciferase reporter, luminescence, 16 h; DNA damage induced by 5-fluorouridine; Potency, µM (top dose mostly 46.1 µM), without a hit: at the top dose activity change, negative = inhibition, hits mostly inhibitors; hit rate 2.3% among 330,000; AID 504467; further: potency means the concentration at half of the fitted maximal effect; on the % scale 0 is the no-effect control and ±100 the full control effect; nearly all actives have a fitted effect of over 55% in size
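DMSO vehicle served as the neutral condition. Each well held 2,000 cells given 5-fluorouridine plus compound; after 16 hr at 37 °C/5% CO2, ONE-Glo was added and luciferase measured 30 min later.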
BRCA1 expr up: activators of BRCA1 expression; MCF7-BRCA1-FFLuc reporter, luminescence, 48 h; response scale: scaled: vehicle 0%, 10 µM genistein 100%; Potency, µM (titrated, usually from 46.1 µM), inactives show top-dose activation, hits mostly activators; hit rate 1.1% among 380,000; further: potency means the concentration at half of the fitted maximal effect; nearly all actives have a fitted effect of over 80% in size
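Reporter cells (MCF7, BRCA1 promoter-firefly luciferase) received library compounds across a concentration series for 48 h. End-point luminescence was measured and concentration-effect curves derived after normalization.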
IL-2 act: IL-2 activation. AID 652025. IL-2 activation reporter assay, cell-based qHTS; stimulated with anti-CD3/CD4/CD28 beads; in transgenic mouse T cells. hit rate 0.065% among 360,000. activation, % (series mostly up to about 46 µM); in the data active means activation above about 50%; inconclusive means mostly about 30% to 49%; further: 0% is about no effect
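Unstimulated transgenic mouse T cells preincubated 60 min with compound, then stimulated with anti-CD3/anti-CD4-coated beads plus anti-CD28 for 18 h at 37 degrees C. IL-2 response read as EGFP and DsRed fluorescence by plate cytometry.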
* = called active by the depositor; ? = inconclusive; . = no result given. Unless noted, the call rests on the fitted dose curve; in most records, active means well fitted curve in the direction sought with a large enough effect; inconclusive means small, poorly fitted or top-dose-only effect, or another doubt; inactive means no such curve, though single readings can be large; an effect the other way counts as inactive or inconclusive.

SMILES	Nrf2 activator	ELG1 repair inh	BRCA1 expr up	IL-2 act
CCOc1ccc(NC(=O)CN(C)C(=O)c2cn(-c3ccc(F)cc3)nc2-c2cccc(OC)c2)cc1OCC	-0.8%	9.2µM*	-59.6%	-0.3
COC1=CC(=O)OC(c2ccccc2C(F)(F)F)C1 (stereo unspecified)	.	.	.	1.4
O=C(NCC1CCCO1)c1ccc2c(=O)n(CC3CCCO3)c(=S)[nH]c2c1 (stereo unspecified)	-0.4%	-23.3%	-20.4%	0.0
CCOc1ccc(NC(=O)CN(C)C(=O)c2ccccc2OCCOc2ccccc2)cc1OCC	0.1%	11.6µM*	-23.1%	0.2
CCOc1cc(CNC(=O)c2ccc(Cn3c(=O)c4cccn4c4cccnc43)cc2)ccc1OC	0.1%	.	.	.
Cn1c(=O)[nH]c(=O)c2c1nc(N1CCCCCC1)n2CCCSc1nc2ccccc2o1	-0.3%	23.1µM*	-63.0%	-1.5
O=C1CCCN1c1ccc(S(=O)(=O)NCCOc2ccccc2)cc1	0.1%	?	-1.5%	-4.3
Cc1c(C(=O)Nc2cccc([N+](=O)[O-])c2)cnn1-c1ccccc1	20.1%	?	2.51µM*	-1.0
CCc1ccc(C2c3c(n[nH]c3C)C(=O)N2c2ccc(C)cc2)cc1 (stereo unspecified)	7.5%	.	48.0%	.
CSc1ccccc1OCc1cc(C(=O)NCc2cccc(C)n2)no1	3.3%	?	6.31µM*	1.3
CCOc1cc(N2CCOCC2)c(OCC)cc1NC(=O)c1ccc(OCc2c(C)noc2C)c(OC)c1	-0.1%	5.8µM*	-31.5%	-1.1
O=C(Nc1ccccc1C(=O)OCc1cc(=O)n2nc(C3CC3)sc2n1)c1cccc(F)c1	0.7%	.	.	.
Cc1ccc(C)c(OCc2cc(C(=O)N3C[C@@H](C)O[C@@H](C)C3)no2)c1	0.7%	?	4.47µM*	-4.4
CNC(=O)c1ccc(N(Cc2ccccc2C)S(C)(=O)=O)cc1	1.8%	5.3%	-13.3%	0.0
O=C1C(Cl)=C(NCc2cccnc2)C(=O)c2ccccc21	-3.1%	20.6µM*	-92.7%	-0.2
CN(C)c1ccc(CNC(=O)c2cnc3sc(N4CCOCC4)nn3c2=O)cc1	-0.6%	.	.	.
COc1cc(OC)c2c(c1)C(=O)OC2c1cc(OC)c(OC)cc1C (stereo unspecified)	.	.	-1.4%	.
CN(/N=C/c1ccc2c(c1)OCO2)c1ccccc1	3.4%	?	7.08µM*	-1.0
Cc1ccc(C)c(CSc2nc(-c3ccccc3F)nc3c2Cc2c(CO)cnc(C)c2O3)c1	0.2%	.	.	.
CCN(CCNC(=O)Nc1ccc(Cl)cc1)c1ccccc1	-0.1%	5.17µM*	-67.7%	0.1
CCCCNC(=S)Nc1cccc2cnccc12	3.7%	?	-26.3%	0.1
CN(Cc1ccccc1)c1nnc(NC(=O)Nc2cccc(Br)c2)s1	0.6%	.	.	.
COc1ccccc1-c1nnc(C2CCN(S(=O)(=O)c3ccc(CC(C)C)cc3)CC2)o1	10.3%	.	.	.
N#C/C(=C\c1cccc(NC(=O)c2ccccc2Cl)c1)C(=O)NCCc1ccccc1	?	14.6µM*	-28.7%	-0.1
Cc1cc(C(=O)CSc2nnnn2C)c(C)n1Cc1ccco1	2.8%	?	4.47µM*	-3.6
SMILES	Nrf2 activator	ELG1 repair inh	BRCA1 expr up	IL-2 act
CCOC(=O)N/N=C/c1c(F)cccc1F	0.0%	?	81.6%	0.1
N#Cc1nc(-c2cccs2)oc1NCCc1ccccc1	4.6%	?	11.2µM*	-0.4
CCCn1nc([N+](=O)[O-])c(C(C#N)c2nc3ccccc3s2)c(Cl)c1=O (stereo unspecified)	?	18.4µM*	-68.1%	-0.4
COc1ccc(N/C=C(\C#N)c2nc3ccccc3n2C)c(OC)c1	4.2%	25.9µM*	-59.7%	-3.1
NC(=S)N=Nc1c(O)n(CCCl)c2ccc(Br)cc12	13.4%	14.6µM*	-40.9%	-2.7
CCOc1ccc(N2CC(O)Cn3c2nc2c3c(=O)n(CCCc3ccccc3)c(=O)n2C)cc1 (stereo unspecified)	0.5%	?	-3.3%	-0.2
Cc1cc(NC(=O)c2cc(-c3ccncc3)nc3c(C)cccc23)no1	0.1%	9.2µM*	-63.9%	-1.1
CC(=O)CSc1nsc(SCC(C)=O)c1C#N	10.6%	-3.3%	-29.6%	-1.4
CCOC(=O)c1csc(NC(=O)c2ccc(S(=O)(=O)N(C)C)cc2)n1	0.0%	7.31µM*	-35.9%	-1.7
Cc1ccc(C)c(N2CCN(C(=O)CN(C)S(=O)(=O)c3ccc4c(c3)CCC(=O)N4)CC2)c1	-0.2%	23.1µM*	-8.4%	-0.8
COC(=O)N/N=C/c1ccc(Oc2ccccc2)cc1	4.3%	?	10µM*	-0.8
Cc1nn(C2CCS(=O)(=O)C2)c(Cl)c1/C=C/C(=O)OCC(=O)Nc1ccccc1OC(F)F (stereo unspecified)	14.9%	?	-0.8%	0.3
COc1ccc(OCc2cc(C(=O)N(C)Cc3nnc(C)o3)no2)c(Cl)c1	0.9%	?	7.08µM*	1.5
COc1ccccc1C1=NC(c2ccc(C)cc2)N=C1C (stereo unspecified)	3.6%	?	10µM*	-3.7
c1ccc(-c2nnc(C3CC(c4ccncc4)=NO3)o2)cc1 (stereo unspecified)	-0.6%	.	-7.8%	0.3
CCCN1CNc2c(c(=O)[nH]c(=S)n2CCc2cc(C)ccc2C)C1	.	.	0.0%	.
O=[N+]([O-])c1ccccc1S(=O)(=O)NCc1ccccn1	.	.	20.3%	.
O=C(NCc1ccco1)c1ccc(C(=O)NCc2ccco2)cc1	5.6%	.	-7.9%	-4.8
CCOC(=O)c1[nH]c(C)c(CCC(=O)N2CCN(c3cccc(C)c3C)CC2)c1C	-0.9%	.	.	.
COc1ccc(/C=C/C(=O)N2CCC(c3nc4ccccc4o3)CC2)cc1	0.0%	.	.	.
Cc1cc(C)n(-c2nc(N(c3ccccc3)c3ccccc3)nc(-n3nc(C)cc3C)n2)n1	-0.9%	25.9µM*	-105.9%	1.4
CC1(C)Nc2ccc(O)cc2-c2c1ssc2=S	?	11.6µM*	-20.0%	0.2
O=C(CSc1nnc(-c2ccccc2)c(-c2ccccc2)n1)NCCc1ccccc1	0.8%	.	.	.
C=C(C(=O)c1ccccc1)C(CC(=O)c1ccccc1)c1ccccc1 (stereo unspecified)	4.1%	13µM*	-97.1%	-3.0
O=C(CSc1n[nH]c(-c2ccccn2)n1)Nc1ccc(Cl)cc1	0.0%	20.6µM*	-55.5%	-0.4
SMILES	Nrf2 activator	ELG1 repair inh	BRCA1 expr up	IL-2 act
Cc1ccc2c(c1)cc(C(=O)NCc1ccc(F)cc1)n2C	-0.5%	.	.	.
CC(C)(C)OC(=O)N1CCN(c2nc(-c3cccs3)nc3ccccc23)CC1	.	.	1.6%	.
Cc1c(C(=O)N(C)C)sc2c1c(=O)n(-c1ccc(Cl)c(Cl)c1)c(=O)n2Cc1ccc(F)cc1	-1.0%	.	.	.
O=[N+]([O-])c1ccc(Cl)c(/C=N/N2CCN(c3ccccc3)CC2)c1	12.6µM*	23.1%	-68.9%	-0.7
O=C(NNC(=O)c1cccc2ccccc12)c1ccc2c(c1)OCO2	2.9%	?	?	1.9
COc1ccc(N2CCN(c3oc(/C=C/c4ccc(F)cc4)nc3C#N)CC2)cc1	-0.4%	.	.	.
Cc1ccc(O)c(C(=O)/C=C/c2ccc3c(c2)OCCCO3)c1	?	?	7.08µM*	-5.2
CS(=O)(=O)NCCSCc1c(F)cccc1Cl	-0.6%	-0.2%	-1.9%	-0.2
COc1ccc(C(=O)Oc2ccc(C(c3c(C)[nH][nH]c3=O)c3c(C)[nH][nH]c3=O)cc2)cc1	9.9%	.	.	.
COc1ccc2nc(NC(=O)C3CCN(S(=O)(=O)c4cccs4)CC3)sc2c1	1.5%	10.3µM*	-72.0%	-1.2
